# Where two headings read alike, the source gives them in different places.
# Columns and labels:
# Details in all cases: read-out: apparent Kd, n = 1
# [1] = system: MAP2K6
# [2] = system: MAP4K2
# [3] = system: MARK3
# [4] = compound concentrations:100 nM and 1000 nM (sheet 'Lestaurtinib' of Supplementary Table 1),run:Lestaurtinib_02768_R1,Plate:MR028
# [5] = compound concentrations:100 nM and 1000 nM (sheet 'Lestaurtinib' of Supplementary Table 1),run:Lestaurtinib_02795_R1,Plate:MR022
# [6] = compound concentrations:100 nM and 1000 nM (sheet 'Lestaurtinib' of Supplementary Table 1),run:Lestaurtinib_02802_R3,Plate:MR029
# [7] = compound concentrations:100 nM and 1000 nM (sheet 'Lestaurtinib' of Supplementary Table 1),run:Lestaurtinib_03260_R1,Plate:MR033
# [8] = compound concentrations:100 nM and 1000 nM (sheet 'Lestaurtinib' of Supplementary Table 1),run:Lestaurtinib_03260_R3,Plate:MR033
# [9] = compound concentrations:100 nM and 1000 nM (sheet 'Lestaurtinib' of Supplementary Table 1),run:Lestaurtinib_02364_R1,Plate:MR002
# [10] = compound concentrations:100 nM and 1000 nM (sheet 'Lestaurtinib' of Supplementary Table 1),run:Lestaurtinib_02364_R3,Plate:MR002
# [11] = compound concentrations:100 nM and 1000 nM (sheet 'Lestaurtinib' of Supplementary Table 1),run:Lestaurtinib_02367_R2,Plate:MR003
# [12] = compound concentrations:100 nM and 1000 nM (sheet 'Lestaurtinib' of Supplementary Table 1),run:Lestaurtinib_02381_R1,Plate:MR004
substance,measurement,setting,value
Lestaurtinib,potency estimated from few doses,[1]; [4],183 nM
same,potency estimated from few doses,[1]; [5],143 nM
same,potency estimated from few doses,"[1]; compound concentrations:100 nM and 1000 nM (sheet 'Lestaurtinib' of Supplementary Table 1),run:Lestaurtinib_02802_R2,Plate:MR029",180 nM
same,potency estimated from few doses,[1]; [6],440 nM
same,potency estimated from few doses,"[1]; compound concentrations:100 nM and 1000 nM (sheet 'Lestaurtinib' of Supplementary Table 1),run:Lestaurtinib_03172_R1,Plate:MR031",154 nM
same,potency estimated from few doses,"[1]; compound concentrations:100 nM and 1000 nM (sheet 'Lestaurtinib' of Supplementary Table 1),run:Lestaurtinib_03252_R2,Plate:MR032",296 nM
same,potency estimated from few doses,[1]; [7],161 nM
same,potency estimated from few doses,[1]; [8],140 nM
same,potency estimated from few doses,"[2]; compound concentrations:100 nM and 1000 nM (sheet 'Lestaurtinib' of Supplementary Table 1),run:Lestaurtinib_02339_R1,Plate:MR001",329 nM
same,potency estimated from few doses,"[2]; compound concentrations:100 nM and 1000 nM (sheet 'Lestaurtinib' of Supplementary Table 1),run:Lestaurtinib_02339_R2,Plate:MR001",231 nM
same,potency estimated from few doses,[2]; [9],180 nM
same,potency estimated from few doses,"[2]; compound concentrations:100 nM and 1000 nM (sheet 'Lestaurtinib' of Supplementary Table 1),run:Lestaurtinib_02364_R2,Plate:MR002",196 nM
same,potency estimated from few doses,[2]; [10],260 nM
same,potency estimated from few doses,[2]; [11],163 nM
same,potency estimated from few doses,[2]; [12],163 nM
same,potency estimated from few doses,"[2]; compound concentrations:100 nM and 1000 nM (sheet 'Lestaurtinib' of Supplementary Table 1),run:Lestaurtinib_02381_R3,Plate:MR004",229 nM
same,potency estimated from few doses,"[2]; compound concentrations:100 nM and 1000 nM (sheet 'Lestaurtinib' of Supplementary Table 1),run:Lestaurtinib_02407_R1,Plate:MR005",134 nM
same,potency estimated from few doses,"[2]; compound concentrations:100 nM and 1000 nM (sheet 'Lestaurtinib' of Supplementary Table 1),run:Lestaurtinib_02407_R2,Plate:MR005",149 nM
same,potency estimated from few doses,"[2]; compound concentrations:100 nM and 1000 nM (sheet 'Lestaurtinib' of Supplementary Table 1),run:Lestaurtinib_02407_R3,Plate:MR005",180 nM
same,potency estimated from few doses,"[2]; compound concentrations:100 nM and 1000 nM (sheet 'Lestaurtinib' of Supplementary Table 1),run:Lestaurtinib_02422_R1,Plate:MR006",191 nM
same,potency estimated from few doses,"[2]; compound concentrations:100 nM and 1000 nM (sheet 'Lestaurtinib' of Supplementary Table 1),run:Lestaurtinib_02422_R2,Plate:MR006",261 nM
same,potency estimated from few doses,"[2]; compound concentrations:100 nM and 1000 nM (sheet 'Lestaurtinib' of Supplementary Table 1),run:Lestaurtinib_02422_R3,Plate:MR006",163 nM
same,potency estimated from few doses,"[2]; compound concentrations:100 nM and 1000 nM (sheet 'Lestaurtinib' of Supplementary Table 1),run:Lestaurtinib_02437_R3,Plate:MR007",29.8 nM
same,potency estimated from few doses,"[2]; compound concentrations:100 nM and 1000 nM (sheet 'Lestaurtinib' of Supplementary Table 1),run:Lestaurtinib_02438_R1,Plate:MR008",151 nM
same,potency estimated from few doses,"[2]; compound concentrations:100 nM and 1000 nM (sheet 'Lestaurtinib' of Supplementary Table 1),run:Lestaurtinib_02438_R2,Plate:MR008",277 nM
same,potency estimated from few doses,"[2]; compound concentrations:100 nM and 1000 nM (sheet 'Lestaurtinib' of Supplementary Table 1),run:Lestaurtinib_02473_R1,Plate:MR010",197 nM
same,potency estimated from few doses,"[2]; compound concentrations:100 nM and 1000 nM (sheet 'Lestaurtinib' of Supplementary Table 1),run:Lestaurtinib_02473_R2,Plate:MR010",202 nM
same,potency estimated from few doses,"[2]; compound concentrations:100 nM and 1000 nM (sheet 'Lestaurtinib' of Supplementary Table 1),run:Lestaurtinib_02482_R2,Plate:MR011",222 nM
same,potency estimated from few doses,"[2]; compound concentrations:100 nM and 1000 nM (sheet 'Lestaurtinib' of Supplementary Table 1),run:Lestaurtinib_02487_R2,Plate:MR012",182 nM
same,potency estimated from few doses,"[2]; compound concentrations:100 nM and 1000 nM (sheet 'Lestaurtinib' of Supplementary Table 1),run:Lestaurtinib_02487_R3,Plate:MR012",244 nM
same,potency estimated from few doses,"[2]; compound concentrations:100 nM and 1000 nM (sheet 'Lestaurtinib' of Supplementary Table 1),run:Lestaurtinib_02496_R1,Plate:MR013",231 nM
same,potency estimated from few doses,"[2]; compound concentrations:100 nM and 1000 nM (sheet 'Lestaurtinib' of Supplementary Table 1),run:Lestaurtinib_02566_R1,Plate:MR014",259 nM
same,potency estimated from few doses,"[2]; compound concentrations:100 nM and 1000 nM (sheet 'Lestaurtinib' of Supplementary Table 1),run:Lestaurtinib_02566_R2,Plate:MR014",180 nM
same,potency estimated from few doses,"[2]; compound concentrations:100 nM and 1000 nM (sheet 'Lestaurtinib' of Supplementary Table 1),run:Lestaurtinib_02566_R3,Plate:MR014",159 nM
same,potency estimated from few doses,"[2]; compound concentrations:100 nM and 1000 nM (sheet 'Lestaurtinib' of Supplementary Table 1),run:Lestaurtinib_02572_R1,Plate:MR015",196 nM
same,potency estimated from few doses,"[2]; compound concentrations:100 nM and 1000 nM (sheet 'Lestaurtinib' of Supplementary Table 1),run:Lestaurtinib_02572_R3,Plate:MR015",235 nM
same,potency estimated from few doses,"[2]; compound concentrations:100 nM and 1000 nM (sheet 'Lestaurtinib' of Supplementary Table 1),run:Lestaurtinib_02577_R1,Plate:MR016",199 nM
same,potency estimated from few doses,"[2]; compound concentrations:100 nM and 1000 nM (sheet 'Lestaurtinib' of Supplementary Table 1),run:Lestaurtinib_02577_R3,Plate:MR016",131 nM
same,potency estimated from few doses,"[2]; compound concentrations:100 nM and 1000 nM (sheet 'Lestaurtinib' of Supplementary Table 1),run:Lestaurtinib_02584_R3,Plate:MR017",245 nM
same,potency estimated from few doses,"[2]; compound concentrations:100 nM and 1000 nM (sheet 'Lestaurtinib' of Supplementary Table 1),run:Lestaurtinib_02601_R2,Plate:MR018",153 nM
same,potency estimated from few doses,"[2]; compound concentrations:100 nM and 1000 nM (sheet 'Lestaurtinib' of Supplementary Table 1),run:Lestaurtinib_02606_R1,Plate:MR019",184 nM
same,potency estimated from few doses,"[2]; compound concentrations:100 nM and 1000 nM (sheet 'Lestaurtinib' of Supplementary Table 1),run:Lestaurtinib_02606_R2,Plate:MR019",278 nM
same,potency estimated from few doses,"[2]; compound concentrations:100 nM and 1000 nM (sheet 'Lestaurtinib' of Supplementary Table 1),run:Lestaurtinib_02606_R3,Plate:MR019",191 nM
same,potency estimated from few doses,"[2]; compound concentrations:100 nM and 1000 nM (sheet 'Lestaurtinib' of Supplementary Table 1),run:Lestaurtinib_02724_R1,Plate:MR021",279 nM
same,potency estimated from few doses,"[2]; compound concentrations:100 nM and 1000 nM (sheet 'Lestaurtinib' of Supplementary Table 1),run:Lestaurtinib_02724_R2,Plate:MR021",279 nM
same,potency estimated from few doses,"[2]; compound concentrations:100 nM and 1000 nM (sheet 'Lestaurtinib' of Supplementary Table 1),run:Lestaurtinib_02724_R3,Plate:MR021",269 nM
same,potency estimated from few doses,"[2]; compound concentrations:100 nM and 1000 nM (sheet 'Lestaurtinib' of Supplementary Table 1),run:Lestaurtinib_02741_R1,Plate:MR023",191 nM
same,potency estimated from few doses,"[2]; compound concentrations:100 nM and 1000 nM (sheet 'Lestaurtinib' of Supplementary Table 1),run:Lestaurtinib_02741_R3,Plate:MR023",237 nM
same,potency estimated from few doses,"[2]; compound concentrations:100 nM and 1000 nM (sheet 'Lestaurtinib' of Supplementary Table 1),run:Lestaurtinib_02748_R2,Plate:MR024",289 nM
same,potency estimated from few doses,"[2]; compound concentrations:100 nM and 1000 nM (sheet 'Lestaurtinib' of Supplementary Table 1),run:Lestaurtinib_02752_R2,Plate:MR025",134 nM
same,potency estimated from few doses,"[2]; compound concentrations:100 nM and 1000 nM (sheet 'Lestaurtinib' of Supplementary Table 1),run:Lestaurtinib_02752_R3,Plate:MR025",136 nM
same,potency estimated from few doses,"[2]; compound concentrations:100 nM and 1000 nM (sheet 'Lestaurtinib' of Supplementary Table 1),run:Lestaurtinib_02765_R2,Plate:MR026",199 nM
same,potency estimated from few doses,"[2]; compound concentrations:100 nM and 1000 nM (sheet 'Lestaurtinib' of Supplementary Table 1),run:Lestaurtinib_02765_R3,Plate:MR026",158 nM
same,potency estimated from few doses,"[2]; compound concentrations:100 nM and 1000 nM (sheet 'Lestaurtinib' of Supplementary Table 1),run:Lestaurtinib_02766_R2,Plate:MR027",220 nM
same,potency estimated from few doses,"[2]; compound concentrations:100 nM and 1000 nM (sheet 'Lestaurtinib' of Supplementary Table 1),run:Lestaurtinib_02766_R3,Plate:MR027",231 nM
same,potency estimated from few doses,[2]; [4],190 nM
same,potency estimated from few doses,"[2]; compound concentrations:100 nM and 1000 nM (sheet 'Lestaurtinib' of Supplementary Table 1),run:Lestaurtinib_02768_R3,Plate:MR028",196 nM
same,potency estimated from few doses,[2]; [5],199 nM
same,potency estimated from few doses,"[2]; compound concentrations:100 nM and 1000 nM (sheet 'Lestaurtinib' of Supplementary Table 1),run:Lestaurtinib_02795_R2,Plate:MR022",146 nM
same,potency estimated from few doses,"[2]; compound concentrations:100 nM and 1000 nM (sheet 'Lestaurtinib' of Supplementary Table 1),run:Lestaurtinib_02795_R3,Plate:MR022",377 nM
same,potency estimated from few doses,[2]; [6],290 nM
same,potency estimated from few doses,"[2]; compound concentrations:100 nM and 1000 nM (sheet 'Lestaurtinib' of Supplementary Table 1),run:Lestaurtinib_02896_R2,Plate:MR030",215 nM
same,potency estimated from few doses,"[2]; compound concentrations:100 nM and 1000 nM (sheet 'Lestaurtinib' of Supplementary Table 1),run:Lestaurtinib_03172_R2,Plate:MR031",295 nM
same,potency estimated from few doses,"[2]; compound concentrations:100 nM and 1000 nM (sheet 'Lestaurtinib' of Supplementary Table 1),run:Lestaurtinib_03172_R3,Plate:MR031",235 nM
same,potency estimated from few doses,"[2]; compound concentrations:100 nM and 1000 nM (sheet 'Lestaurtinib' of Supplementary Table 1),run:Lestaurtinib_03252_R1,Plate:MR032",130 nM
same,potency estimated from few doses,[2]; [7],372 nM
same,potency estimated from few doses,[2]; [8],228 nM
same,potency estimated from few doses,[3]; [9],132 nM
same,potency estimated from few doses,[3]; [10],180 nM
same,potency estimated from few doses,"[3]; compound concentrations:100 nM and 1000 nM (sheet 'Lestaurtinib' of Supplementary Table 1),run:Lestaurtinib_02367_R1,Plate:MR003",92.8 nM
same,potency estimated from few doses,[3]; [11],160 nM
same,potency estimated from few doses,[3]; [12],132 nM
same,potency estimated from few doses,"[3]; compound concentrations:100 nM and 1000 nM (sheet 'Lestaurtinib' of Supplementary Table 1),run:Lestaurtinib_02381_R2,Plate:MR004",167 nM
